# Results from PubChem BioAssay (NCI).
# About 83,000 compounds went through this panel and 20% of them were active in at least one assay; those are over-represented in the sample as a whole.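 Single-dose data. Exposure time 48 hours. Values below 10 considered active.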 Unmarked numbers belong to inactive results. The source made the active and inactive calls.
# Test system: 786-0 renal
# Experiment: NCI-60 one-dose screen, 48 h (100 = growth as untreated, 0 = no growth, -100 = all killed)
# Details: 10 µM unless noted
row,Compound,growth
1,CC(=O)Nc1ccc(/C=C/C(=O)c2ccccc2)cc1,98.5%
2,CC1CCC(C)N(C)C1 (configuration not stated),94.4%
3,O=Nc1c(-c2cccc([N+](=O)[O-])c2)nc2ncccn12,93.9%
4,COc1cc2c(=O)n(C3CCCCCC3)c3c4cc[nH]c4ncc3c2cc1OC,90.2%
5,CN1C(=O)N(C)C2C1NN=c1s/c(=C\C=C\c3ccccc3)c(=O)n12 (configuration not stated),71.3%
6,O=C1c2ccccc2-c2ccccc2C1(Cl)Cl,103%
7,CC(C)(C)n1cc(-c2ccnc(NCCCNS(=O)(=O)c3ccc(Br)cc3)c2)c(-c2cccc(O)c2)n1,-2.1% (active)
8,O=C(Nc1ccncc1)C(=O)c1cn(S(=O)(=O)c2ccccc2F)c2ccccc12,36.9%
9,Nc1cccc(-c2nc3sccn3c2-c2ccnc(NCCNS(=O)(=O)c3ccc(C(F)(F)F)cc3)n2)c1,65.5%

# Test system: COLO 205 colon
# Experiment: as above
# Details: 10 µM unless noted
row,Compound,growth
1,CC(C)(C)n1cc(-c2ccnc(NCCCNS(=O)(=O)c3cccc(F)c3)c2)c(-c2cccc(O)c2)n1,8.99% (active)
2,Cc1ccc(N2CCN(C(C)C(N)=O)CC2)cc1 (configuration not stated),122%
3,NC(N)=N/N=C/c1ccc(-c2ccc(-c3cc(Cl)cc(Cl)c3)s2)cc1,-12.9% (active)
4,Cc1ccc2nc(-c3cc4c([nH]c5ccccc54)c(-c4ccc(F)c(F)c4)n3)[nH]c2c1,88%
5,CNc1ccc(Br)c2c1C(=O)c1ccccc1C2=O,132%
6,O=C(O)c1cn(C2CC2)c2cc(N3CCN(C(=O)/C=C/c4ccc(Cl)cc4)CC3)c(F)cc2c1=O,98.9%
7,CCC1=CCC[C@@]2(C)CCC[C@@]3(C)CCCC(C)(C)[C@]1([O-])[O+]32,112%
8,O=c1[nH]c(-c2ccccc2)nc(CN2CCCCC2)c1O,113%
9,Cc1ccc(Nc2nnc(-c3ccc(Cl)cc3)o2)c(C)c1,81.4%
10,O=C(N/N=C/C=C\c1ccccc1)C(=O)N/N=C/C=C/c1ccccc1,122%
11,COc1cc(-c2nc(N=Nc3c(O)[nH]c4ccc(Br)cc34)[nH]c(=O)c2C#N)cc(OC)c1OC,114%
12,O=C(NNC(=O)N1c2ccccc2C=Cc2ccccc21)c1ccc2ccccc2c1,101%
13,COc1cccc(-c2nc3sccn3c2-c2ccnc(NCCCNS(=O)(=O)c3ccc(C(F)(F)F)cc3)c2)c1,70.2%
14,c1cc(C2=N[C@@H]3c4ccccc4C[C@@H]3O2)nc(C2=N[C@@H]3c4ccccc4C[C@@H]3O2)c1,106%
15,c1cc2[nH]ncc2cc1-c1nc2ccc3[nH]ncc3c2c2c1CCC2,25.7%
16,CCOC(=O)C1=C(C)NC(C)=C(C(=O)OCC)C1(C)C,113%
17,CCOC(=O)c1ccc2c(c1)nc(-c1ccc(OCc3ccccc3)c(OC)c1)n2-c1cc(C(C)(C)C)[nH]n1,67.4%

row,Compound,growth
1,O=C1/C(=C/c2ccc(Cl)cc2)CN(C(=O)CCN2CCC(=NO)CC2)C/C1=C\c1ccc(Cl)cc1,-83.9% (active)
2,Cc1ccc(S(=O)(=O)NCCNc2cc(-c3cn(C(C)(C)C)nc3-c3cccc(O)c3)ccn2)cc1,18.1%
3,CC(C)CC1NC(C)(C)CO1 (configuration not stated),108%
4,Cc1ccc(C(=O)C2=Cc3cc4ccccc4n3Cc3cnnn32)cc1,111%
5,Brc1ccc(-c2[nH]ncc2-c2c[nH]c3ccccc23)cc1,109%
6,CCn1c2ccccc2c2cc(NC(=O)Nc3ccc([N+](=O)[O-])cc3C)ccc21,29.9%
7,N=c1ccc2nc3ccc(N)cc3sc-2c1,0.589% (active)
8,CCOC(=O)/C(C#N)=C1/C(=O)Nc2ccccc21,118%
9,O=[N+]([O-])c1ccc(Sc2ncccn2)c([N+](=O)[O-])c1,21%
10,O=C(O)C1CCCN1 (configuration not stated),110%
11,OCc1ncc(-c2ccccc2)s1,114%
12,Oc1ccc2cc(Br)ccc2c1-c1c(O)ccc2cc(Br)ccc12,54.7%
13,COc1ccc(/C=C2\Oc3cc(OCCCN4CCCC4)ccc3C2=O)c(OC)c1,92.8%
14,CC(=O)Nc1ccc(/C=C/C(=O)c2ccccc2)cc1,112%
15,CC1CCC(C)N(C)C1 (configuration not stated),110%
16,O=Nc1c(-c2cccc([N+](=O)[O-])c2)nc2ncccn12,65.1%
